The nature of experiment [1]: qHTS assay to identify aromatase inhibitors - cell viability counter screen (AID 743084).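 Note: cells stimulated with testosterone during compound exposure; nearly all actives have a fitted effect of over 55% in size.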 Background: qHTS replaces the single test concentration by a dilution series.
In experiment [2] the target is Aryl hydrocarbon receptor (Homo sapiens) (UniProt P35869). The experiment can be described thus: qHTS assay to identify small molecule that activate the aryl hydrocarbon receptor (AhR) signaling pathway (AID 743085).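 For activation: HG2L7.5c1 human HepG2 liver cells with stably integrated DRE-driven firefly reporter; series mostly up to about 70 µM.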 Note: nearly all actives have a fitted effect of over 15% in size. Note: potency is the fitted concentration of half-maximal effect. A digest of the protocol: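 24 h compound exposure, 37C, HepG2-derived HG2L7.5c1 cells with DRE-responsive luciferase. Readouts: fluorescence viability, then luminescence at room temperature after 30 min.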
Sequence of Aryl hydrocarbon receptor (Homo sapiens) (P35869 whole entry, looked up): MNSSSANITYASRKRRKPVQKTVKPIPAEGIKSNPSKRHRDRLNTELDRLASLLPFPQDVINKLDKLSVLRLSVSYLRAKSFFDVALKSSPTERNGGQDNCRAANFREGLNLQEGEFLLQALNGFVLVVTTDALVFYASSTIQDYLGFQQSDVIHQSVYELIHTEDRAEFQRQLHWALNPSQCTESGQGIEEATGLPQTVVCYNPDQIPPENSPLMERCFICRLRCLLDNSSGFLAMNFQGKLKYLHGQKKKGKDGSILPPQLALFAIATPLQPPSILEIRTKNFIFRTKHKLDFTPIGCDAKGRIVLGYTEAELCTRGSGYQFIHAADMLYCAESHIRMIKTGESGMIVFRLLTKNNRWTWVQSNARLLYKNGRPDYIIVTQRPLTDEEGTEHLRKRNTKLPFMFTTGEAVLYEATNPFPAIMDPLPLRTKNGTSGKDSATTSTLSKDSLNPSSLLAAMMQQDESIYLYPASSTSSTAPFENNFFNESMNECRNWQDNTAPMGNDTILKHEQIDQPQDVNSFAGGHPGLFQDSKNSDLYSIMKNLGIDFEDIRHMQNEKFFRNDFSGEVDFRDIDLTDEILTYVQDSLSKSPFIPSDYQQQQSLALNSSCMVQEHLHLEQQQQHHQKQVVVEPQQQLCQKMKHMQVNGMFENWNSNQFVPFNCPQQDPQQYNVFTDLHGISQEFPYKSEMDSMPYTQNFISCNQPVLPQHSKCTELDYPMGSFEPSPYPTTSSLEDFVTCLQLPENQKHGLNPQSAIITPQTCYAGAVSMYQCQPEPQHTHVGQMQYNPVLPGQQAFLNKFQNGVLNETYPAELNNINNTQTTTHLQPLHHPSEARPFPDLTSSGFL

Experiment [3] is described as follows: qHTS assay to identify small molecule that activate the aryl hydrocarbon receptor (AhR) signaling pathway - cell viability counter screen (AID 743086).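 Note: HepG2 liver cells carrying the AhR DRE luciferase reporter; series mostly up to about 70 µM; nearly all actives have a fitted effect of over 45% in size.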 A digest of the protocol:
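Cytotoxicity counter screen: CellTiter-Fluor signal (30 min, 37 C) in 4000 HepG2 cells/well carrying the DRE-luciferase reporter, following 24 h compound exposure at 37 C.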

The target in experiment [4] is Peroxisome proliferator-activated receptor gamma (Homo sapiens) (UniProt P37231). The experiment in a line: qHTS assay to identify small molecule agonists of the peroxisome proliferator-activated receptor gamma (PPARg) signaling pathway (AID 743094; active = well fitted activation curve with a large enough effect in the signal ratio in the repeat runs, not every such curve was filed as active; the % refers to the signal ratio). A digest of the protocol:
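GeneBLAzer PPARg UAS-bla HEK293H cells were plated, rested 5 h, then exposed to compounds for 17 h at 37C. Beta-lactamase activity was read by LiveBLAzer B/G FRET substrate fluorescence after 1 h at room temperature.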

For experiment [5] the target is unchanged. The experiment can be described thus: qHTS assay to identify small molecule antagonists of the peroxisome proliferator-activated receptor gamma (PPARg) signaling pathway (AID 743191; calls by dose curve; note: series mostly up to about 63 µM; nearly all actives have a fitted effect of over 30% in size). A digest of the protocol:
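Beta-lactamase reporter under UAS control in HEK293H PPARg-bla cells; compound treatment 17 h at 37C. Read-out: fluorescence intensity after 1 h room-temperature incubation with LiveBLAzer B/G FRET substrate.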

Experiment [6] is described as follows: qHTS assay to identify small molecule antagonists of the peroxisome proliferator-activated receptor gamma (PPARg) signaling pathway - cell viability counter screen (AID 743194). Note: nearly all actives have a fitted effect of over 55% in size. To be noted: Potency: co-treated with 50 nM rosiglitazone unless noted. A digest of the protocol:
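Viability was measured as CellTiter-Glo luminescence in GeneBLAzer PPARg UAS-bla HEK293H cells. These cells had been exposed 17 h at 37 C to compounds together with rosiglitazone at 50 nM final, with the beta-lactamase readout taken in the same wells.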

A short description of experiment [7]: qHTS assay for small molecule agonists of the antioxidant response element (ARE) signaling pathway (AID 743202; active = well fitted activation curve with a large enough effect in the signal ratio in the repeat runs, not every such curve was filed as active; the % refers to the signal ratio). An outline of the steps:
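An ARE-responsive beta-lactamase gene stably integrated in HepG2 cells serves as reporter. After 5 h plating and 16 h compound incubation at 37 C, fluorescence of the B/G FRET substrate was measured.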

Experiment [8] can be described thus: qHTS assay for small molecule agonists of the antioxidant response element (ARE) signaling pathway - cell viability counter screen (AID 743203; calls by dose curve; note: nearly all actives have a fitted effect of over 55% in size). A digest of the protocol:
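ARE-bla HepG2 cells were plated, rested 5 h at 37C/5% CO2, then exposed to compounds in DMSO for 16 h. Viability was read as CellTiter-Glo luminescence after 30 min at room temperature, in the same wells as the ARE screen.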

Experiment [9] can be described thus: qHTS assay for small molecule activators of the heat shock response signaling pathway - cell viability counter screen (AID 743209). Note: nearly all actives have a fitted effect of over 50% in size. A digest of the protocol: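 HSE-bla HeLa cells plated overnight, then exposed to Tox21 compounds (23 nL in DMSO) for 5 h at 37 C. After the bla reporter read, CellTiter-Glo was added in the same wells and luminescence read after 30 min at room temperature.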

A short description of experiment [10]: qHTS assay to identify small molecule agonists of the peroxisome proliferator-activated receptor delta (PPARd) signaling pathway - cell viability counter screen (AID 743211). Note: nearly all actives have a fitted effect of over 55% in size. An outline of the steps: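 Luminescent ATP viability assay (CellTiter-Glo, 30 min RT) in UAS-bla HEK293H cells carrying the PPAR delta reporter construct, 3000 cells/well, after a 17 h compound treatment at 37 C.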

Experiment [11] concerns the target Bile acid receptor (Homo sapiens) (UniProt Q96RI1). The experiment in a line: qHTS assay to identify small molecule antagonists of the farnesoid-X-receptor (FXR) signaling pathway (AID 743217; active = well fitted inhibition curve with a large enough effect in the signal ratio in the repeat runs, not every such curve was filed as active; the % refers to the signal ratio). A digest of the protocol:
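FXR-UAS-bla HEK 293T cells (beta-lactamase reporter) given compound plus chenodeoxycholic acid (50 uM final), 16 h at 37C. LiveBLAzer B/G FRET substrate added for 2 h at room temperature; fluorescence read.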

Experiment [12] in a line: qHTS assay to identify small molecule agonists of the farnesoid-X-receptor (FXR) signaling pathway - cell viability counter screen (AID 743218). Note: nearly all actives have a fitted effect of over 45% in size. A digest of the protocol:
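FXR-UAS-bla HEK 293T cells exposed to compounds for 16 h at 37C. Cytotoxicity read in the same wells by CellTiter-Glo luminescence after 30 min at room temperature, following the beta-lactamase FRET read.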

Experiment [13] addresses Bile acid receptor (Homo sapiens) (UniProt Q96RI1). The experiment in a line: qHTS assay to identify small molecule agonists of the farnesoid-X-receptor (FXR) signaling pathway (AID 743220; active = well fitted activation curve with a large enough effect in the signal ratio in the repeat runs, not every such curve was filed as active; the % refers to the signal ratio). An outline of the steps:
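Beta-lactamase reporter under UAS control in GeneBLAzer FXR HEK 293T cells (5000/well) measured with LiveBLAzer FRET substrate after 2 h at room temperature. Compound exposure lasted 16 h at 37C.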

Experiment [14] in a line: qHTS assay to identify small molecule antagonists of the farnesoid-X-receptor (FXR) signaling pathway - cell viability counter screen (AID 743221; active = well fitted cell-killing curve with a large enough effect in the repeat runs, not every such curve was filed as active; note: nearly all actives have a fitted effect of over 50% in size). An outline of the steps: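 In GeneBLAzer FXR-UAS-bla HEK 293T cells stimulated with 50 uM chenodeoxycholic acid (final), compounds acted for 16 h at 37 C. Viability was assessed afterwards by CellTiter-Glo luminescence.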
For experiment [15], the target named is Vitamin D3 receptor (Homo sapiens) (UniProt P11473). The experiment can be described thus: qHTS assay to identify small molecule agonists of the vitamin D receptor (VDR) signaling pathway (AID 743222; calls by dose curve). A digest of the protocol:
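VDR-bla cells plated 4 h at 37 C, then exposed to compounds for 16 h at 37 C. Beta-lactamase reporter activity measured by fluorescence after 2 h room-temperature loading with LiveBLAzer B/G FRET substrate.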

For experiment [16] the target is unchanged. The experiment in a line: qHTS assay to identify small molecule antagonists of the vitamin D receptor (VDR) signaling pathway (AID 743223; active = well fitted inhibition curve with a large enough effect in the signal ratio in the repeat runs, not every such curve was filed as active; the % refers to the signal ratio). A digest of the protocol:
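Agonist 1alpha,25-dihydroxyvitamin D3 (3 nM in well) was added with each compound to VDR-bla cells preincubated 4 h. Cells stood 16 h at 37C, then FRET substrate 2 h at room temperature; fluorescence intensity recorded.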

Experiment [17] can be described thus: qHTS assay for small molecule activators of the heat shock response signaling pathway (AID 743210; active = well fitted activation curve with a large enough effect in the signal ratio in the repeat runs, with a control signal flat, not every such curve was filed as active; the % refers to the signal ratio;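 note: HeLa cells with beta-lactamase reporter driven by heat shock elements; series mostly up to about 63 µM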). An outline of the steps: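 In HSE-bla HeLa cells, 5 h compound incubation (37 C) precedes addition of LiveBLAzer B/G substrate; after 2.5 h at room temperature, fluorescence intensity indicates reporter induction.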
Experiment [18] deals with Peroxisome proliferator-activated receptor delta (Homo sapiens) (UniProt Q03181). The experiment in a line: qHTS assay to identify small molecule agonists of the peroxisome proliferator-activated receptor delta (PPARd) signaling pathway (AID 743212; calls by dose curve). A digest of the protocol:
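HEK293H UAS-bla reporter cells, human PPARd system; compounds delivered in DMSO after 5 h plating, then at 37 C. Beta-lactamase FRET read, 2 h RT substrate step.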

Experiment [19] is described as follows: qHTS assay to identify small molecule antagonists of the peroxisome proliferator-activated receptor delta (PPARd) signaling pathway - cell viability counter screen (AID 743213). Note: nearly all actives have a fitted effect of over 50% in size. A digest of the protocol:
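Cytotoxicity counter screen: CellTiter-Glo luminescence read 30 min after addition, in the same wells as the reporter assay. There, PPARd UAS-bla HEK293H cells (3000/well) were treated 17 h at 37 C with compound and 300 nM L165041.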

For experiment [20], the target named is Peroxisome proliferator-activated receptor delta (Homo sapiens) (UniProt Q03181). The experiment in a line: qHTS assay to identify small molecule antagonists of the peroxisome proliferator-activated receptor delta (PPARd) signaling pathway (AID 743215; active = well fitted inhibition curve with a large enough effect in the signal ratio in the repeat runs, not every such curve was filed as active; the % refers to the signal ratio;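 note: cells stimulated with agonist L165041 at 300 nM final during compound exposure; series mostly up to about 62 µM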). A digest of the protocol: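 PPARd-bla HEK293H cells (UAS-bla reporter) preincubated 5 h, then given compound plus 300 nM final L165041 agonist for 17 h at 37 C. Beta-lactamase activity read by LiveBLAzer B/G FRET substrate fluorescence after 2 h at room temperature.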
Sequence of Peroxisome proliferator-activated receptor delta (Homo sapiens) (Q03181 whole entry, looked up): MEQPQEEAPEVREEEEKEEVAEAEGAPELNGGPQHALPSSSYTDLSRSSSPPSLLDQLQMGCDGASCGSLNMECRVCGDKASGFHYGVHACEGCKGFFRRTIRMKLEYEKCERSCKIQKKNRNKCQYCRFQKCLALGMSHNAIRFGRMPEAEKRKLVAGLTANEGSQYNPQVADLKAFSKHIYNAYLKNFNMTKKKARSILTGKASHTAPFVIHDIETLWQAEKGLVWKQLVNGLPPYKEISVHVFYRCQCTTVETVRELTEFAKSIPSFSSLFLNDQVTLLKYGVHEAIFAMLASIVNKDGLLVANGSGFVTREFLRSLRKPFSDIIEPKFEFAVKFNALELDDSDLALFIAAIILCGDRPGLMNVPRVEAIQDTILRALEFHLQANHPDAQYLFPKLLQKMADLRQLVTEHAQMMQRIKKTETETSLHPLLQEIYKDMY

Results filed as inconclusive are left out. Active and inactive are the calls of the source. Unless noted, calls come from the whole dose curve; as a rule, active = well fitted curve in the direction sought with a large enough effect in the repeat runs; inconclusive = weak or mixed curves; inactive = no such curve, though single readings can be large; an effect the other way counts as inactive or inconclusive.

Sequence of Peroxisome proliferator-activated receptor gamma (Homo sapiens) (P37231 whole entry, looked up): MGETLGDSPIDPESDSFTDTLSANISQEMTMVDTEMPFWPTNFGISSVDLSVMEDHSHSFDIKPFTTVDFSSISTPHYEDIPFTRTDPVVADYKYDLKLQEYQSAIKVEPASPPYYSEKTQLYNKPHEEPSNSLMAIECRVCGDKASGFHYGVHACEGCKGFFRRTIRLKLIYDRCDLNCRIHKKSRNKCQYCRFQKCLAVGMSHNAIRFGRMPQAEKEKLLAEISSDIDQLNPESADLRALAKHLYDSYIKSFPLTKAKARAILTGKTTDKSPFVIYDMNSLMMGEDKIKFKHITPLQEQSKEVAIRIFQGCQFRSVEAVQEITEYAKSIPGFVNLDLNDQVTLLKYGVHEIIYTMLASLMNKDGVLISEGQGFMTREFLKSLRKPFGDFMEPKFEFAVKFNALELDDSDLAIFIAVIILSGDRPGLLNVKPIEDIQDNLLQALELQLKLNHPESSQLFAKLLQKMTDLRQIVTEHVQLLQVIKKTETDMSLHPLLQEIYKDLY
Sequence of Bile acid receptor (Homo sapiens) (Q96RI1 whole entry, looked up): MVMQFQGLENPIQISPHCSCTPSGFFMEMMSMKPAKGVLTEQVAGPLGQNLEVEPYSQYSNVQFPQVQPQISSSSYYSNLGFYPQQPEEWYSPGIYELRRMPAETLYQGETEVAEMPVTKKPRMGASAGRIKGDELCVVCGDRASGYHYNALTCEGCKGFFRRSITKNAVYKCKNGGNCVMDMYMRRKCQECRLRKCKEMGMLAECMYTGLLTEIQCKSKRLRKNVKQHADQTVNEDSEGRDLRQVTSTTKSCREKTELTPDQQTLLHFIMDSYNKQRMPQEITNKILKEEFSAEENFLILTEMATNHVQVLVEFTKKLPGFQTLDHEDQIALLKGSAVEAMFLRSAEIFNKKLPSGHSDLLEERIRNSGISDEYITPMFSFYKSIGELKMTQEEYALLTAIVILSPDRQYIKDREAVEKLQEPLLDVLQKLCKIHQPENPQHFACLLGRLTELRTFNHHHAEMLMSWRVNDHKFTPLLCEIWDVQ
Sequence of Vitamin D3 receptor (Homo sapiens) (P11473 whole entry, looked up): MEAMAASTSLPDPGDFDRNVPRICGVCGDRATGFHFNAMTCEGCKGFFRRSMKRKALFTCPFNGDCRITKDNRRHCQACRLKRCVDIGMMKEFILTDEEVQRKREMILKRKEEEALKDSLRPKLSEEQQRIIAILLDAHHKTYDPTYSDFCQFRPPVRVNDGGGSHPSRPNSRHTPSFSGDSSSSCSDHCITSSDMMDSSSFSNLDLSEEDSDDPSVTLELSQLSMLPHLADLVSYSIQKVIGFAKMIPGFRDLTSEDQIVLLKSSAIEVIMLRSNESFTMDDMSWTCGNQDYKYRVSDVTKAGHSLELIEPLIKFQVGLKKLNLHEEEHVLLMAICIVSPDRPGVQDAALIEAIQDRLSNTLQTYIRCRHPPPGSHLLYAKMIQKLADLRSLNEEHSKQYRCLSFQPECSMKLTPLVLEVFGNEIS

Consider `O=Cc1ccc(CO)o1`, for which the Potency entry in experiment [1], in [2], in experiment [3], in experiment [4], in [5] and in experiment [6] was “inactive” in each case. The Potency result in [7], in experiment [8], in experiment [9], in [10], in experiment [11] and in experiment [12] was “inactive” throughout. Moreover, the Potency result in experiment [13], in [14] and in experiment [16] was “inactive” in each case. Also, the molecule was called inactive in [15].

For `CC(=O)OCCC(C)C`, the Potency result in [1], in experiment [2], in experiment [3], in experiment [4], in experiment [5] and in experiment [6] was “inactive” throughout. The Potency entry in experiment [7], in experiment [8], in experiment [9], in experiment [17], in experiment [10] and in experiment [18] was “inactive” throughout. Further, the Potency entry in [19], in experiment [20], in experiment [12] and in experiment [14] was “inactive” each time.

Turning to `Cc1ccc([N+](=O)[O-])cc1N`, the Potency result in [1], in experiment [3], in experiment [4], in experiment [5], in experiment [6] and in [7] was “inactive” throughout. The Potency result in [8], in experiment [9], in experiment [17], in experiment [10], in [18] and in experiment [20] was “inactive” in each case. In addition, the Potency entry in experiment [11], in experiment [12], in [13], in [14] and in experiment [16] was “inactive” each time. Moreover, in experiment [2], the Potency was 61 µM (active). Moreover, the outcome in experiment [15] was inactive.

For the molecule `CC1=CC(=O)CC(C)(C)C1`, the Potency result in [1], in experiment [2], in experiment [3], in experiment [4], in [5] and in experiment [6] was “inactive” in each case. In addition, the Potency result in experiment [7], in experiment [8], in experiment [9], in [10], in [18] and in experiment [20] was “inactive” in each case. Further, the Potency result in [12], in experiment [14] and in experiment [16] was “inactive” throughout. Besides, the molecule was called inactive in experiment [15].

`CC(C=O)Cc1ccc(C(C)(C)C)cc1` (stereo not drawn): the Potency result in experiment [1], in [2], in experiment [3], in [4], in experiment [5] and in experiment [6] was “inactive” each time. Moreover, the Potency entry in experiment [7], in experiment [8], in [9], in experiment [10], in [18] and in [19] was “inactive” throughout. The Potency result in [20], in experiment [11], in experiment [12], in experiment [13] and in [14] was “inactive” each time. In addition, the molecule was called inactive in [15].

Take `C=C1C[C@]23C[C@@]1(O)CC[C@H]2[C@@]12C=C[C@H](O)[C@@](C)(C(=O)O1)[C@H]2[C@@H]3C(=O)O`: the Potency result in [1], in experiment [2], in experiment [3], in experiment [4], in experiment [5] and in [6] was “inactive” in each case. Moreover, the Potency result in experiment [7], in experiment [8], in [9], in experiment [10], in experiment [18] and in experiment [19] was “inactive” throughout. Moreover, the Potency result in experiment [20], in experiment [11], in [12], in experiment [13], in experiment [14] and in experiment [16] was “inactive” in each case. Besides, the outcome in experiment [15] was inactive.

In the case of `CC(=O)OC(C)(C)C1CC=C(C)CC1` (stereo not drawn), the Potency result in experiment [1], in experiment [2], in experiment [3], in experiment [4], in experiment [5] and in experiment [6] was “inactive” each time. The Potency entry in experiment [7], in experiment [8], in experiment [9], in experiment [10], in experiment [18] and in experiment [20] was “inactive” each time. In addition, the Potency result in [12], in [14] and in [16] was “inactive” each time. For the same molecule, the molecule was called inactive in [15].

Take `Cc1cc(C)c(O)c(C)c1`: the Potency entry in [1], in experiment [2], in [3], in experiment [4], in experiment [5] and in experiment [6] was “inactive” in each case. Besides, the Potency result in [7], in experiment [8], in experiment [9], in experiment [17], in experiment [10] and in [18] was “inactive” each time. For the same molecule, the Potency entry in experiment [19], in [20], in experiment [11], in experiment [12], in experiment [13] and in experiment [14] was “inactive” each time.

The values are drawn from PubChem BioAssay (Tox21).
